# Results as given in PubChem BioAssay (NCATS).
# A number with no mark means an inactive call. Results filed as inconclusive are left out. Entries that show only a call come without a potency. Calls of active or inactive are those of the source. Unless noted, the call rests on the fitted dose curve; in most records, active means well fitted curve in the direction sought with a large enough effect; inconclusive means small, poorly fitted or top-dose-only effect, or another doubt; inactive means no such curve, though single readings can be large; an effect the other way counts as inactive or inconclusive.
# Key:
# [1] = biological target: Lysosomal acid glucosylceramidase (Homo sapiens) (UniProt P04062); experiment: Glucocerebrosidase-p2 (AID 348; in the data active means potency below about 10 µM; further: potency means the concentration at half of the fitted maximal effect); settings: purified GBA, blue fluorogenic substrate, 40 min
# Chain of Lysosomal acid glucosylceramidase (Homo sapiens) (P04062 whole entry, looked up): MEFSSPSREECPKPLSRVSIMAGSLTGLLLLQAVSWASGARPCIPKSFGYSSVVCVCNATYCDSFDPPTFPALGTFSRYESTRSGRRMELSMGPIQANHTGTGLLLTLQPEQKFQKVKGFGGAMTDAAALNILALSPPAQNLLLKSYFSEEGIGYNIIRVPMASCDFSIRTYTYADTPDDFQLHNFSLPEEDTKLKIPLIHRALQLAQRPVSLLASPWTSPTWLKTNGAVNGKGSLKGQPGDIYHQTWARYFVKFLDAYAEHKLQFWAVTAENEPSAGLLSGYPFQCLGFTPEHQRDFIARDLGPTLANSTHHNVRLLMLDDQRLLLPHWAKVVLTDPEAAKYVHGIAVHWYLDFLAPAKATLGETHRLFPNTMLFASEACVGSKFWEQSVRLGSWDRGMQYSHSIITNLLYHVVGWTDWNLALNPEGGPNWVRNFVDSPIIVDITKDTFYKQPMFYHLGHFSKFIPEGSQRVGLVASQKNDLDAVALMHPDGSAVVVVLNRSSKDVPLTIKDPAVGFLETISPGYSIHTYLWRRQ
# Procedure, shortened: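 Normal human glucocerebrosidase (0.2 nM) with blue fluorogenic substrate (80 uM final) in citrate/phosphate pH 5.9 with 10mM sodium taurocholate, 0.01% tween-20; 40 min RT, NaOH/glycine stop; fluorescence Ex 365/Em 440; AC50 from a titration from 0.6 nM upwards.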
# [2] = AP1 Signaling Pathway (AID 357; active means well fitted curve in either direction with a large enough effect, not every such curve was filed as active;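 further: ME-180 reporter cells stimulated with EGF at its EC50 level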); settings: ME-180 AP-1-bla reporter, EGF-induced, beta-lactamase ratio, 5 h; at 7.69 µM (top of the series) unless noted
# Procedure, shortened: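 Modulation of EGF-driven AP-1 transcription was assessed with a beta-lactamase reporter in ME-180 cells. Compound and EC50 EGF were co-incubated 5 hours at 37 °C before 2.5-hour CCF4 loading at room temperature and dual-emission reading.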
# [3] = NFAT Signaling Pathway (AID 444; active means well fitted curve in either direction with a large enough effect, not every such curve was filed as active;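 further: carbachol stimulus at about its EC50 of 1 µM final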); settings: Jurkat NFAT-bla M1, carbachol, beta-lactamase ratio, 5 h; at 7.69 µM (top of the series) unless noted
# Procedure, shortened: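 Jurkat cells with NFAT-driven β-lactamase reporter and co-expressed M1 receptor, stimulated with carbachol (final 1 uM, ~EC50), compound titration, 5 h at 37 °C. CCF4 loaded 1 h at RT; 460/530 nm ratio gave %activity and AC50.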
# [4] = Stat Signaling Pathway (AID 446; active means well fitted curve in either direction with a large enough effect, not every such curve was filed as active;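 further: ME-180 cervical cancer cells given 40 pM IL-6 alongside compound; SIE-controlled beta-lactamase reporter measured as 460/530 nm FRET emission ratio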); settings: ME-180 (cervical carcinoma) SIE beta-lactamase reporter, IL-6 stimulated, 5 h; series mostly up to 7.69 µM
# Procedure, shortened: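 Emission at 460 and 530 nm (excitation 405 nm) reports SIE-controlled beta-lactamase in ME-180 cells. Cells received compound with 40 pM IL-6 for 5 hrs at 37 C; data scaled between 300 pM IL-6 and 125 nM JAK-inhibitor controls.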
# [5] = biological target: Glucocorticoid receptor (Homo sapiens) (UniProt P04150); experiment: GR-EFC Redistribution (AID 451; calls by dose curve; further: potency means the concentration at half of the fitted maximal effect); settings: CHO-K1 GR-EFC translocation, beta-gal luminescence, 2 h
# Chain of Glucocorticoid receptor (Homo sapiens) (P04150 whole entry, looked up, the tested form may be a part): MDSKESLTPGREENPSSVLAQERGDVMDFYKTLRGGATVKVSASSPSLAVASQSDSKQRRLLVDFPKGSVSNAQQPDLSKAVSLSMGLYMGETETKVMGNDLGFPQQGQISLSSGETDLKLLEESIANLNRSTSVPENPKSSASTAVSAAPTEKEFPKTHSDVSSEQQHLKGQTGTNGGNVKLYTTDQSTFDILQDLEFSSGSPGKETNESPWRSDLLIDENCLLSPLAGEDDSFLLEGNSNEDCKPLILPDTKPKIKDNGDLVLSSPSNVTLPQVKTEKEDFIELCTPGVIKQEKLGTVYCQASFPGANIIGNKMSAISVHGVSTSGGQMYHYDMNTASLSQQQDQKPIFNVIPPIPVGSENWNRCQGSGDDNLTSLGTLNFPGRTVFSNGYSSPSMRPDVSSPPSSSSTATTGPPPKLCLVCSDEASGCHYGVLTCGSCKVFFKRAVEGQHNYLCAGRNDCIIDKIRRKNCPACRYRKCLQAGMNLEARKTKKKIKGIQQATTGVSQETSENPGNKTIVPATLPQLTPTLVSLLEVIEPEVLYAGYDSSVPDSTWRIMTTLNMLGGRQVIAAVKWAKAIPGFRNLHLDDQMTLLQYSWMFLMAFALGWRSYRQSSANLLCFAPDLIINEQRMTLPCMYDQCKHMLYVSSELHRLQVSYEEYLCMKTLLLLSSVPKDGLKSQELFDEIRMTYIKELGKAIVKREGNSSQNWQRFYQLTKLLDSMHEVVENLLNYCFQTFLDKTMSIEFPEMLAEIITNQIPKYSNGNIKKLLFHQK
# Procedure, shortened: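 CHO-K1 cells expressing nuclear EA and GR-ED fragments of b-gal; compounds titrated up to 46 uM final, 2 h at 37 C. GR nuclear translocation read as complemented b-gal luminescence after 1 h RT detection.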
# [6] = biological target: Mitogen-activated protein kinase 10 (Mus musculus) (UniProt Q61831); experiment: JNK3 AlphaScreen Assay (AID 530; active means well fitted curve in either direction with a large enough effect, not every such curve was filed as active;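 further: kinase came from lysate of stimulated human HepG2 cells; signal reports phosphorylation of biotinylated GST-cJun 1-79 at Ser73 with 10 µM ATP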); settings: JNK3 lysate, c-Jun phosphorylation; series mostly up to 57.1 µM
# Procedure, shortened: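 Activity was read by AlphaScreen after JNK3-containing HepG2 lysate (cytokine pre-activated) phosphorylated biotinylated GST-cJun with 10 uM ATP at room temperature. Phospho-Ser73 cJun antibody with Protein-A acceptor beads provided detection.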
# [7] = biological target: Dual specificity protein kinase CLK4 (Homo sapiens) (UniProt Q9HAZ1); experiment: qHTS Assay for Inhibitors of CDC-like Kinase 4 (ADP-FP Assay) (AID 1795); settings: Transcreener ADP fluorescence polarization; series mostly up to 50 µM;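 further: recombinant human CLK4 phosphorylating RS repeat peptide at 1 µM ATP; nearly all actives have a fitted effect of over 60% in size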
# Chain of Dual specificity protein kinase CLK4 (Homo sapiens) (Q9HAZ1 whole entry, looked up): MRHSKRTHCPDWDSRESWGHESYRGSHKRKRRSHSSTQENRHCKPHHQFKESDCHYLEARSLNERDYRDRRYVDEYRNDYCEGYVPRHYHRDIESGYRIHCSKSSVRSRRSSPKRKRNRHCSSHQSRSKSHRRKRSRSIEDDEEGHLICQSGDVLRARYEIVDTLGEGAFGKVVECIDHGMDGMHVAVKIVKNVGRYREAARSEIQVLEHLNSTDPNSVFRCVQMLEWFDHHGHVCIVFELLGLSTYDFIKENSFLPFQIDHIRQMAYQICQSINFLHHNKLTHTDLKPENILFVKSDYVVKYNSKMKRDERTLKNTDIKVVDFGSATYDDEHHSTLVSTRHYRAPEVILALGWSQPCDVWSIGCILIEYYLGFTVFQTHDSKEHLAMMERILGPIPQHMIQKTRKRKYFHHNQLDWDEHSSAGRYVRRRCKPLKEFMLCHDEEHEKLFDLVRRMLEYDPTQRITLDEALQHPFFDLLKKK
# Procedure, shortened: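 Kinase activity was measured as ADP production using Transcreener orange tracer (4 nM) and ADP antibody (1 ug/mL) fluorescence polarization, with ADP calculated from a calibration curve. The 1 h reaction contained 6.25 nM Clk4, 1 uM ATP and 100 uM RS peptide at pH 7.5 with Mg2+.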
# [8] = biological target: Ubiquitin carboxyl-terminal hydrolase 1 (Homo sapiens) (UniProt O94782); experiment: Inhibitors of USP1/UAF1: Pilot qHTS (AID 504865); settings: purified USP1/UAF1, Ub-rhodamine cleavage fluorescence; series mostly up to 54.9 µM;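 further: rhodamine fluorescence freed from ubiquitin-rhodamine substrate followed over time; top concentration of the series differs between compounds; nearly all actives have a fitted effect of over 35% in size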
# Chain of Ubiquitin carboxyl-terminal hydrolase 1 (Homo sapiens) (O94782 whole entry, looked up): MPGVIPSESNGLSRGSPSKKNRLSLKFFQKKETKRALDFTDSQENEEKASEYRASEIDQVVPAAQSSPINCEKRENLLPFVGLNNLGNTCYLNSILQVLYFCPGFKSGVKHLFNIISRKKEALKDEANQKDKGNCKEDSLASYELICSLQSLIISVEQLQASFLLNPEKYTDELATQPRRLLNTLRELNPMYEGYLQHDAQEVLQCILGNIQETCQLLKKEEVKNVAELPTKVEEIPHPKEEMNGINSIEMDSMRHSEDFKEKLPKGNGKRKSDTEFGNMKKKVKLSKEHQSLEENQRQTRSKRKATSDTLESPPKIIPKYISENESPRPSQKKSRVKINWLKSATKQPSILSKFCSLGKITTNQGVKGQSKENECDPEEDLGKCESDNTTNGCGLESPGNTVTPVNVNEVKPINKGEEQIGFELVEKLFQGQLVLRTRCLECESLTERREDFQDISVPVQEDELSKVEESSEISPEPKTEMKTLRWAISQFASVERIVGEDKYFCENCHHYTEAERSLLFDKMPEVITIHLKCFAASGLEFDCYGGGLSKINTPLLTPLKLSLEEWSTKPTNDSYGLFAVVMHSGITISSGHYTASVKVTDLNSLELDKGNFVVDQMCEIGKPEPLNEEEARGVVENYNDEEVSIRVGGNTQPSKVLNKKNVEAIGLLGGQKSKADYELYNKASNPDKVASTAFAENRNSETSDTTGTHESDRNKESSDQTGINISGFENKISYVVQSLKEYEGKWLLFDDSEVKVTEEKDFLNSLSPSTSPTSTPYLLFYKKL
# Procedure, shortened: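 Deubiquitinase activity followed as kinetic rhodamine fluorescence release from 150 nM Ub-Rho. 1 nM USP1/UAF1 with compound, after 15 min room-temperature preincubation, in HEPES pH 7.8 buffer containing TCEP, EDTA, BSA and Tween-20.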
# [9] = HepG2 viability counterscreen (readout 1: protease activity) against the NCATS DSHEA and TCM libraries (AID 1794841); settings: qHTS concentration series; series mostly up to 27.3 µM;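 further: cells exposed to compounds for about 24 h before the protease read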
# Procedure, shortened: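 Readout 1: cellular protease activity, GF-AFC substrate (25 uM final, 30 min, fluorescence 380/510 nm). Readout 2: ATP content by CellTiter-Glo luminescence after 30 min at RT. Both follow ~24 h exposure of HepG2 cells (1,000/well) to substances.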
# [10] = biological target: Cytochrome P450 3A4 (Homo sapiens) (UniProt P08684); experiment: qHTS for inhibitors of CYP3A4 against the NCATS DSHEA and TCM libraries (AID 1919971); settings: recombinant CYP3A4 enzyme activity, luminescence qHTS; series mostly up to 34.1 µM;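 further: inhibition lowers luminescence from luciferin made by CYP3A4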
# Chain of Cytochrome P450 3A4 (Homo sapiens) (P08684 whole entry, looked up, canonical isoform): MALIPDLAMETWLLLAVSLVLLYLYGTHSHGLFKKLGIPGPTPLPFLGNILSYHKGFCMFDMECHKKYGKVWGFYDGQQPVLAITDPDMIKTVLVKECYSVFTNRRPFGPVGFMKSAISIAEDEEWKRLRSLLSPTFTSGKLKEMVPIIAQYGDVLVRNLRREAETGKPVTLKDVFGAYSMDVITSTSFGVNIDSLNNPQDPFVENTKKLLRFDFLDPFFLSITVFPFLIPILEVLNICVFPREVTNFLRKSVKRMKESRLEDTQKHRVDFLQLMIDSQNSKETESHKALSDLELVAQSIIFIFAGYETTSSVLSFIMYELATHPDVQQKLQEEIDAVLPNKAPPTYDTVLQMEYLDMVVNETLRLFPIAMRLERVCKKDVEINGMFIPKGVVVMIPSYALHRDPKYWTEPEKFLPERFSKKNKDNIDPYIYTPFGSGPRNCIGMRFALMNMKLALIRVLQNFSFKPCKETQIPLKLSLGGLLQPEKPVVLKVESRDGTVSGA
# Procedure, shortened: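 Each CYP isoform and its pro-luciferin substrate, at isoform-specific final concentrations, were preincubated 15 min at RT with substances. NADPH regeneration solution (1x) started a 30-45 min reaction, and P450-Glo luminescence was read.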
# [11] = biological target: Cytochrome P450 2D6 (Homo sapiens) (UniProt P10635); experiment: qHTS for inhibitors of CYP2D6 against the NCATS DSHEA and TCM libraries (AID 1919972); settings: CYP2D6 enzymatic inhibition, luminescence qHTS; series mostly up to 34.1 µM
# Chain of Cytochrome P450 2D6 (Homo sapiens) (P10635 whole entry, looked up): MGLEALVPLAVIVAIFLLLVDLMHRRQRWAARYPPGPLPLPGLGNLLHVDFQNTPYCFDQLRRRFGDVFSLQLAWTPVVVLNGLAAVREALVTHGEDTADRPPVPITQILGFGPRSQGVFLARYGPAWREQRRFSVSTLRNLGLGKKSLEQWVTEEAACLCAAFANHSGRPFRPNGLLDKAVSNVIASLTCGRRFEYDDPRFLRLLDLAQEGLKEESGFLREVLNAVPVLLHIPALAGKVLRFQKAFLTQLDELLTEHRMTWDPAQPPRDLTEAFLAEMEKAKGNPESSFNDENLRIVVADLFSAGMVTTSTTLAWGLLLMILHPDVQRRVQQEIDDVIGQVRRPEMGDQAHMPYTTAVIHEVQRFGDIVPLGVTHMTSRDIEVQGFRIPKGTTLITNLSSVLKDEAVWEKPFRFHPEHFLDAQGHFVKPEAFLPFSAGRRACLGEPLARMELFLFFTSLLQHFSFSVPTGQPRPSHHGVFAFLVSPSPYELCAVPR
# Procedure, shortened: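 CYP2D6 enzyme with pro-luciferin substrate in manufacturer buffer (typically 100 mM KPO4), preincubated 15 min RT with substances (most at 19.5 nM upward); NADPH regeneration system (1x) started 30–45 min RT reaction; P450-Glo luminescence read after 30 min; quinidine as intraplate control.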
# [12] = KB-3-1 P-gp reporter qHTS against the NCATS DSHEA and TCM libraries (AID 1919975); settings: KB-3-1 parental cells, CellTiter-Glo luminescence viability, 72 h; series mostly up to 26.1 µM
# Procedure, shortened: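 Cell viability by CellTiter-Glo luminescence following ~72 h compound exposure (concentration-response). Uses parental, non-P-gp-overexpressing KB-3-1 line, 500 cells/well in DMEM/10% FBS, attached ~4 h before dosing.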
# [13] = biological target: Nuclear receptor subfamily 1 group I member 2 (Homo sapiens) (UniProt O75469); experiment: Dual reporter qHTS for agonist of Pregnane X Receptor (hPXR) against the NCATS DSHEA and TCM libraries: Luminescence readout (AID 1920059); settings: hPXR dual reporter cells, luciferase luminescence agonist; series mostly up to 40 µM
# Chain of Nuclear receptor subfamily 1 group I member 2 (Homo sapiens) (O75469 whole entry, looked up): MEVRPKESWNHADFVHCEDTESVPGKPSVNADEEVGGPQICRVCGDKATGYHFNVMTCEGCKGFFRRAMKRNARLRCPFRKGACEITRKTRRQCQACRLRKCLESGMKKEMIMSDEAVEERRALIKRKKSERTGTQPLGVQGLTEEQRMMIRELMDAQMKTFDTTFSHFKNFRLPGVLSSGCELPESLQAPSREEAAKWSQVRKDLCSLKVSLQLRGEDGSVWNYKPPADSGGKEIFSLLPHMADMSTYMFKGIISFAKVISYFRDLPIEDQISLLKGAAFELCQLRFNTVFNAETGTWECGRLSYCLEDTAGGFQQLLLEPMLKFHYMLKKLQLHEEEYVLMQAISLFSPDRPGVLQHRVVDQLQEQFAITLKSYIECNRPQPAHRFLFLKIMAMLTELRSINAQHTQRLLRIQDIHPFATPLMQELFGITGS
# Procedure, shortened: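 hPXR-Luc HepG2 cells, 2000/well in 5% charcoal-stripped FBS medium, attached 5 h, then exposed 24 h at 37C to compounds. Viability by CellTiter-Fluor, then luciferase luminescence with ONE-Glo.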
# [14] = biological target: Nuclear receptor subfamily 1 group I member 2 (Homo sapiens) (UniProt O75469); experiment: Dual reporter qHTS for antagonist of Pregnane X Receptor (hPXR) against the NCATS DSHEA and TCM libraries: Luminescence Readout (AID 1920060); settings: hPXR dual reporter cells, luciferase luminescence, antagonist mode; series mostly up to 40 µM;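 further: HepG2 cells carrying hPXR luciferase reporter stimulated with rifampicin at 2 µM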
# Procedure, shortened: (§1)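 HepG2 hPXR-Luc, 2000 cells/well, charcoal-stripped FBS medium; 5 h attach; RIF 2 uM final; 24 h 37C/5% CO2; CellTiter-Fluor 1 h, fluor 405/540; ONE-Glo 30 min RT, lum.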
# [15] = Dual reporter qHTS for antagonist of Pregnane X Receptor (hPXR) against the NCATS DSHEA and TCM libraries: Fluorescence Readout (AID 1920061); settings: PXR dual reporter cells, antagonist mode; series mostly up to 40 µM
# Procedure, shortened: as §1
# [16] = biological target: Glucocorticoid receptor (Homo sapiens) (UniProt P04150); experiment: GR-GFP Redistribution (AID 450;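 active means compounds whose dose series gives a full or clear partial fitted curve of increased nuclear translocation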; further: potency means the concentration at half of the fitted maximal effect); settings: U2OS GR-GFP nuclear translocation, laser cytometry, 2 h
# [17] = biological target: Glutathione peroxidase 1 (Homo sapiens) (UniProt P07203); experiment: Primary qHTS Assay for Inhibitors of Recombinant Selenoprotein Glutathione Peroxidase 1 (GPX1) (AID 1845191); settings: recombinant GPX1, GR-coupled NADPH fluorescence, 15 min; series mostly up to 48.8 µM; further: nearly all actives have a fitted effect of over 65% in size; further: potency means the concentration at half of the fitted maximal effect
# Chain of Glutathione peroxidase 1 (Homo sapiens) (P07203 whole entry, looked up): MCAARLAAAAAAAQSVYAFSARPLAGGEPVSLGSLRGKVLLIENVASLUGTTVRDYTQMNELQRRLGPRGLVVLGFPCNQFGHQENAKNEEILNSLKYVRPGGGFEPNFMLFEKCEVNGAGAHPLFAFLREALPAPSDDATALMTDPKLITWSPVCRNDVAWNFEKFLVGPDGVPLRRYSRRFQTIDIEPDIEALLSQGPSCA
# Procedure, shortened: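 GR-coupled readout: NADPH consumption tracked by fluorescence, ex 340/em 450 nm, at t=0 and after 15 min at RT. Final mix 10 nM GPX1, 1 mM GSH, 0.5 mM CHP, 0.5 mM NADPH, 100 nM GR, 0.01% BSA, following 30 min enzyme–compound preincubation.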
# [18] = biological target: Cytochrome P450 1A2 (Homo sapiens) (UniProt P05177); experiment: p450-cyp1a2 (AID 410; calls by dose curve; further: potency means the concentration at half of the fitted maximal effect); settings: recombinant CYP1A2, luciferin-ME demethylation, luminescence; series mostly up to 57 µM
# Chain of Cytochrome P450 1A2 (Homo sapiens) (P05177 whole entry, looked up): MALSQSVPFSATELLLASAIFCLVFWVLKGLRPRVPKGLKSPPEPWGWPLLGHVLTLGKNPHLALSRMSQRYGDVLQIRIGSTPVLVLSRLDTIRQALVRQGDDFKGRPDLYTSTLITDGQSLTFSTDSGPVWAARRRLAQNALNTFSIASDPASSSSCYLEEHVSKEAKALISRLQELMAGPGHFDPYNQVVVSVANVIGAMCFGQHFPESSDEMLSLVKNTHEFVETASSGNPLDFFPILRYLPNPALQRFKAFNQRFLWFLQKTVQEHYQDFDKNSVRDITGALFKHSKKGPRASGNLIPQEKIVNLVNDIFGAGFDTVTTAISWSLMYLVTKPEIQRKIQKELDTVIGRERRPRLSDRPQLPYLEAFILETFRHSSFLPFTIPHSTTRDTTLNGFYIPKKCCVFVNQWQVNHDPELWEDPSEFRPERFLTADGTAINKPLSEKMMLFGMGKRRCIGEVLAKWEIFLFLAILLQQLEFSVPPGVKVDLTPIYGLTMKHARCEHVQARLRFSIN
# Procedure, shortened: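 Luminescent demethylation readout: Luciferin-ME (100uM, equal to Km) turned over by 20nM CYP1A2 for 60 min at room temperature after NADPH regeneration addition, following 10 min compound preincubation. Normalization used 57 uM furafylline as full inhibition.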
# [19] = biological target: Cytochrome P450 3A4 (Homo sapiens) (UniProt P08684); experiment: qHTS Assay for Activators of Cytochrome P450 3A4 (AID 885); settings: recombinant CYP3A4, Luciferin-PPXE luminescence, 60 min; series mostly up to 57.1 µM; further: nearly all actives have a fitted effect of over 65% in size
# Procedure, shortened: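 Activators are scored by enhanced luminescence from CYP3A4 conversion of luciferin-PPXE (25uM, equal to KM) to luciferin, after 60 min at RT with an NADPH-regenerating system.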
structure (smiles),measurement,setting,value
COc1ccccc1CNc1nc(-c2cccc(NS(C)(=O)=O)c2)nc2ccccc12,Potency,[1],> 11.4 µM
same,"activity change, negative = inhibition",[2],-13.2%
same,"activity change, negative = inhibition",[3],-21%
same,outcome,[4],inactive
same,Potency,[5],> 46 µM
same,Potency,[6],inactive
same,Potency,[7],inactive
same,Potency,[8],inactive
COc1ccccc1/C=C/C=O,outcome,[9],inactive
same,Potency,[10],inactive
same,Potency,[11],inactive
same,outcome,[12],inactive
same,Potency,[13],inactive
same,outcome,[14],inactive
same,outcome,[15],inactive
Cc1nc2cnc(N3CCOCC3)nc2n(CCc2ccccc2)c1=O,"activity change, negative = inhibition",[2],3.7%
same,"activity change, negative = inhibition",[3],15.3%
same,outcome,[4],inactive
same,Potency,[16],> 9.22 µM
same,Potency,[5],> 46 µM
same,Potency,[6],inactive
same,Potency,[7],inactive
same,Potency,[8],inactive
COc1ccc(-c2nn3c(-c4ccco4)nnc3s2)cc1OC,Potency,[17],inactive
CCOC(=O)N[C@@H]1CC[C@@H]2[C@@H](C1)C[C@H]1C(=O)O[C@H](C)C1[C@H]2/C=C/c1ccc(-c2cccc(F)c2)cn1 (stereo partly specified),Potency,[17],inactive
Nc1c(C(=O)Nc2ccc(F)cc2)sc2nc(-c3cccs3)cc(C(F)(F)F)c12,Potency,[17],14.3 µM (active)
Cn1cc(CN2CCN(C(c3ccccc3)c3ccccc3)CC2)cc1C#N,Potency,[17],inactive
COc1cccc(C(c2sc3nc(-c4ccco4)nn3c2O)N2CCN(C)CC2)c1 (stereo unspecified),Potency,[17],inactive
Cn1c(=O)oc2ccc(C(=O)N[C@H](C3CCNCC3)C3CC(O)C3)cc21 (stereo partly specified),Potency,[17],inactive
Clc1ccc(-c2csc(NN=C3CCCC3)n2)cc1,Potency,[17],inactive
Nc1nc(NCc2ccccc2)c2[nH]cnc2n1,Potency,[17],inactive
CN1CCN(c2nc(-c3cccnc3)nc3ccccc23)CC1,"activity change, negative = inhibition",[2],5.32%
same,Potency,[18],3.16 µM (active)
same,"activity change, negative = inhibition",[3],11.1%
same,Potency,[16],> 46 µM
same,Potency,[5],> 46 µM
same,Potency,[6],inactive
same,outcome,[19],inactive
same,Potency,[7],inactive
same,Potency,[8],inactive
CC[C@@]1(O)CC2CN(CCc3c([nH]c4ccccc34)[C@](C(=O)OC)(c3cc4c(cc3OC)N(C)C3[C@@](O)(C(N)=O)[C@H](O)[C@]5(CC)C=CCN6CC[C@@]43[C@@H]65)C2)C1 (stereo partly specified),Potency,[17],inactive
